From PubChem BioAssay (NCI) come the findings set out here.

Compounds without any hit were thinned out: in the full panel of roughly 83,000, 20% have a hit.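 Percent growth is the endpoint: 0 to 100 indicates growth inhibition (40 means 60% inhibition), 0 means no net growth, and negative values indicate cell death.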 Values without a mark were called inactive. Active and inactive are the calls of the source. Rule for the calls: active = growth percent below 10; inactive = the rest.

For the assay, the system named is ACHN renal. Briefly: NCI-60 one-dose screen, 48 h (100 = growth as untreated, 0 = no growth, -100 = all killed). The following applies: 10 µM unless noted.
For `COC(=O)[C@]12CC[C@@H](C)[C@H](C)[C@@H]1C1=CC[C@@H]3[C@@]4(C)C(C=O)=C[C@@](C)(COC(=O)c5ccco5)[C@@H]4C(=O)C[C@@]3(C)[C@]1(C)CC2`, the growth is 13.4%.

On to `COc1cccc(C(=O)NCCNc2cc(-c3cn(-c4ccccc4)nc3-c3cccc(OC)c3)ccn2)c1`, for which the growth was 69.8%. Next, `O=C(O)C1CCC(=O)N1C(=O)OCc1ccccc1` (configuration not stated): 96.3%; `Cc1cc(NCc2cc(Nc3ccnc4cc(Cl)ccc34)ccc2F)nc(N2CCCC2)n1`: -69.2% (active). In the case of `COC(=O)[C@]12CC[C@@H](C)[C@H](C)[C@@H]1C1=CC[C@@H]3[C@@]4(C)C(C=O)=C[C@@](C)(COC(=O)c5ccco5)C4=CC[C@@]3(C)[C@]1(C)CC2` it was -33.9% (active); in that of `CC(CCc1ccc(Cl)c(Cl)c1)NCc1ccc(C(C)(C)C)cc1` (configuration not stated), 92.7%; in that of `Cc1ccc2nc3ccccc3c(NCc3ccccc3)c2c1`, 23.2%. Turning to `COc1cc(-c2nc(N3CCN(C)CC3)c3ccccc3n2)cc(OC)c1OC`, the growth was 47.5%. Next, `CCn1c(C)nc2cc(C(N)=O)ccc21`: 96.7%; `CN(C)CC1C(=O)O[C@H]2[C@H]1CC/C(COC(=O)c1cc3ccccc3[nH]1)=C\CC[C@@]1(C)O[C@@H]21` (some centres not stated): -82.4% (active). Next, `CN1CCN(CCCOc2ccc3nc(Nc4ccc(F)c(F)c4)ccc3c2)CC1`: 44.3%; `COc1cccc(-c2nn(-c3ccccc3)cc2-c2ccnc(NCCCNC(=O)c3cccc(C(F)(F)F)c3)c2)c1`: 31.7%; `COc1ccc(-c2cc(-c3cc(OC)ccc3OC)nc(SCC(=O)c3ccccc3)c2C#N)cc1`: 91.6%. In the case of `Cc1ccc(Cl)c(NS(=O)(=O)c2ccc(-c3cnc(C4CC4)o3)cc2)c1` it was 36%; in that of `COc1cccc(-c2nn(-c3ccccc3)cc2-c2ccnc(NCCNC(=O)c3ccccc3)c2)c1`, 74.1%; in that of `Cc1cc(N2CCCC2)nc(NCc2cc(Nc3ccnc4cc(Cl)ccc34)ccc2F)n1`, -72.3% (active).

Consider `COc1cccc(-c2nn(-c3ccccc3)cc2-c2ccnc(NCCNC(=O)Nc3ccccc3)c2)c1`, for which the growth was 68.9%.

With `CC(C)CCC[C@@H](C)[C@H]1CC[C@H]2[C@@H](Nc3ccc(O)cc3)CCC[C@]12C`, the growth was 78.8%. Take `COc1cc(-c2nn(-c3ccccc3)cc2-c2ccnc(NCCNS(=O)(=O)c3ccc(Cl)cc3)n2)ccc1Cl`: the growth is 15.4%. Turning to `CCCCn1c(=O)c2c(nc3n2CCCN3CCc2ccc(OCC(=O)NCCN(CC)CC)cc2)n(CCCC)c1=O`, the growth was 78.3%. Regarding `COC(=O)CCC1=C(C)C2=NC1=CC1=NC(=CC3=NC(=Cc4[nH]c(/c(=C(/C)O)c4C)=C2)C(C(C)=O)=C3C)C(C)=C1CCC(=O)OC`, the growth was 103%. Next, `N[C@@H](CCCCNCC(=O)O)C(=O)O`: 96.8%; `O=C(c1ccc(Nc2nccc(NCCCCNc3ccnc4cc(Cl)ccc34)n2)cc1)N1CCCCC1`: 37.8%; `Cc1ccc(NCCN(C)C)c2c(=O)c3ccccc3sc12`: 3.03% (active).

Consider `Cc1cc(NCCCCNc2ccnc3cc(Cl)ccc23)nc(Nc2ccc(C(=O)N3CCCC3)cc2)n1`, for which the growth is 60.7%. Next, `CC(C)(C)n1cc(-c2ccnc(NCCCNS(=O)(=O)c3ccccc3)c2)c(-c2ccccc2)n1`: 97.2%; `Fc1ccc(CNc2c3ccccc3nc3ccccc23)cc1F`: 19.3%. Take `c1c[nH]c(CNC2CCCCC2)c1`: the growth was 98.1%.

Take `COc1cccc(-c2nn(-c3ccccc3)cc2-c2ccnc(NCCNC(=O)Nc3cccc(C(F)(F)F)c3)c2)c1`: the growth is 35.1%. In the case of `O=C(NCCCNc1cc(-c2cn(-c3ccccc3)nc2-c2cccc(O)c2)ccn1)c1ccc(F)cc1` it was 51.7%. Next, `Cc1cc(NCc2cc(Nc3ccnc4cc(Cl)ccc34)ccc2F)nc(Cl)n1`: 46.6%. For `NC(=O)c1ccc[n+](Cc2ccc(Cl)cc2Cl)c1`, the growth was 109%. `Cc1cc(Cl)nc(NCc2cc(Nc3ccnc4cc(Cl)ccc34)ccc2F)n1`: the growth is 76.1%. Consider `COc1ccc(-c2ccc3c(c2)sc2nc(-c4ccc(F)cc4)cn23)cc1`, for which the growth is 92.9%. Next, `O=C(NCCCNc1cc(-c2cn(-c3ccccc3)nc2-c2cccc(O)c2)ccn1)c1ccccc1`: 45.8%; `FC(F)(F)c1cc(Nc2ccc3cc(OCCCN4CCOCC4)ccc3n2)ccc1Cl`: 29.5%; `COC(=O)[C@]12CC[C@@H](C)[C@H](C)[C@@H]1C1=CC[C@@H]3[C@@]4(C)C(C=O)=C[C@@](C)(COC(C)=O)C4=CC[C@@]3(C)[C@]1(C)CC2`: -16% (active).
